High-throughput results deposited in PubChem by National Center for Advancing Translational Sciences (NCATS).
A549 tox – Nrf2 qHTS screen for inhibitors: counterscreen for cytotoxicity; A549 ARE-Fluc cells, CellTiter-Fluor viability, 18-24 h; Potency, µM (doses to about 46 µM), without a hit: at the top dose activity change, negative = cytotoxicity, actives largely listed as inhibitors; 390,000 tested, 0.16% active; AID 504648, 2011; note: % is set by controls: 0 for no effect and ±100 for the full control effect
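A549 ARE_Fluc cells in 5% FBS OPTI-MEM were exposed to compounds in concentration-response for 18-24 h at 37 deg C. Viability was read by CellTiter-Fluor fluorescence (Ex 405/Em 525) after 30 min, before the luciferase read.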
TGFb SMAD3 inh – qHTS for Inhibitors of TGF-b; HepG2 CAGA-GFP TGF-b/SMAD3 reporter, GFP fluorescence, 18 h; TGF-beta stimulated, 500 pg/mL final; Potency, µM (top dose mostly 46.1 µM), for the others: at the highest dose activity, negative = inhibition, hits mostly inhibitors; 410,000 tested, 1.2% active; note: % is set by controls: 0 for no effect and ±100 for the full control effect; nearly all actives have a fitted effect of over 65% in size
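Read-out: total well GFP (ex488/em500-530) summed from mean per-cell fluorescence. Cells: HEPG2 CAGA-GFP, 1% FBS DMEM, 18 h at 37 degrees C with 500 pg/mL final TGF-beta. Unstimulated wells served as the full-inhibition control; stimulated DMSO wells = 0%.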
S2 tox – Viability Counterscreen for Primary qHTS for Inhibitors of ATXN expression; S2 cells (HEK-293 line with an ATXN2-luciferase reporter) viability, CellTiter-Fluor protease fluorescence, 24 h; Potency, µM (highest dose often 56.7 µM), actives largely listed as cytotoxic; 400,000 tested, 0.49% active; note: nearly all actives have a fitted effect of over 40% in size
Nrf2 block – Nrf2 qHTS screen for inhibitors. A549 ARE-Fluc reporter, luciferase luminescence, 18-24 h. Potency, µM (highest dose often 46 µM), inactives show top-dose activity change, negative = inhibition, hits mostly inhibitors. 360,000 tested, 2.1% active; note: % is set by controls: 0 for no effect and ±100 for the full control effect; nearly all actives have a fitted effect of over 60% in size
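Cells were seeded and rested 2 h, then exposed to compounds for 18-24 h. CellTiter-Fluor was read first as a viability measure. BugLite was added 15 min before the final luminescent read of ARE-luciferase activity in A549 cells.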
ATXN2 expr inh – Primary qHTS for Inhibitors of ATXN expression. HEK-293 ATXN2-luciferase reporter, luminescence, 24 h. AID 1745845, 2022. Potency, µM (titrated, usually from 57 µM), for the others: at the top dose activity change, negative = inhibition, most hits filed as inhibitors. 360,000 tested, 0.72% active; note: % is set by controls: 0 for no effect and ±100 for the full control effect; nearly all actives have a fitted effect of over 55% in size
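ATXN2-luciferase reporter cells (luciferase flanked by upstream and downstream ATXN2 gene portions) were treated 24 h at 37 °C with compounds at up to 57 uM. SteadyGlo luminescence gave expression; GF-AFC fluorescence gave viability.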
HepG2 viability – qHTS for Inhibitors of TGF-b: Cytotox Counterscreen; Potency, µM (highest dose often 46.1 µM), inactives show at the highest dose activity change, negative = cytotoxicity, actives largely listed as cytotoxic; HepG2 CAGA-GFP viability, ATP luminescence, 18 h; 410,000 tested, 0.76% active
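HepG2 CAGA-GFP cells (1000/well, DMEM with 1% FBS) received compound, then TGF-beta at 500 pg/mL final, and were incubated 18 hours at 37 degrees C. Viability was read by CellTiter-Glo luminescence. Media-only wells were set as complete cell-killing and DMSO as no toxicity.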
Numbers without * were called inactive; i = inactive; u = inconclusive; x = not tested or not shown; [ ] = remark or other dose. The list is not random: actives were taken first. Their share in the collection is about 3.8%. Calls come from the whole dose curve; as a rule, active = well fitted curve in the direction sought with a large enough effect; inconclusive = small, poorly fitted or top-dose-only effect, or another doubt; inactive = no such curve, though single readings can be large; an effect the other way counts as inactive or inconclusive. Potency is the fitted concentration of half-maximal effect.

SMILES	A549 tox	TGFb SMAD3 inh	S2 tox	Nrf2 block	ATXN2 expr inh	HepG2 viability
CC(C)CC(NC(=O)c1ccc(Cl)cc1)C(=O)OCC(=O)c1ccc2c(c1)NC(=O)CO2 (stereo unspecified)	20.6µM*	11.2µM*	22.4µM*	16.4µM*	25.1µM*	3.16µM*
COc1ccc(N(C)S(=O)(=O)c2cccc(C(=O)Nc3nc4ccccc4[nH]3)c2)cc1	-7.7%	-18.1%	u	23.1µM*	-29.5%	10.2%
O=C(C[C@@H]1C/C=C\CCC(=O)O[C@H](c2ccccc2)CNC1=O)N[C@H](CO)Cc1ccccc1	-1.4%	-17.2%	i	-1.1%	11.2%	-7.8%
Cc1cccc(NC2=C/C(=N/S(=O)(=O)c3cccs3)c3ccccc3C2=O)c1	u	u	u	u	u	0.8%
Nc1nc(Cl)nc2c1ncn2[C@@H]1O[C@H](CO)[C@@H](O)[C@H]1O	-9.6%	u	i	u	-3.1%	-40.8%
CCN(CC)CCN1C(=O)/C(=C\c2ccc(Cl)c([N+](=O)[O-])c2)SC1=Nc1ccc(OC)cc1	-13.9%	u	x	3.2%	31.6µM*	20µM*
CCN(CC)c1ccc(Nc2cc3n(c(=O)n2)CCc2cc(OC)c(OC)cc2-3)cc1	-3.9%	4.3%	i	16.4µM*	-1.1%	1.4%
Cc1ccc(-c2ccc(OC(=O)c3ccc(=O)[nH]c3)c(C)c2)cc1	-0.1%	-0.6%	i	-7.0%	25.1%	-0.8%
Cc1cc(C)c2c(c1)C(=O)/C(=C/c1ccc(C(=O)O)cc1)CC2	-12.4%	3.5%	i	-17.1%	59.7%	3.7%
O=Cc1[nH]c2ccccc2c1N(C(=O)CCl)c1ccc([N+](=O)[O-])cc1	-6.7%	u	u	-10.2%	u	-54.6%
COc1cc(C(C)C)c(Oc2cnc(NC(CO)CO)nc2N)cc1I	x	x	x	x	24.3µM*	x
O=C1/C(=C\c2ccc(O)c(O)c2)SC(=S)N1Cc1ccccc1	u	u	28.2µM*	-25.1%	u	-75.2%
COc1cccc(CN2CC(C(=O)NCC3CCOCC3)CCC2=O)c1 (stereo unspecified)	4.6%	5.6%	i	7.3%	6.7%	10.2%
OC1CCN(c2cc(-c3ccccc3)nc3cc(-c4ccc(F)cc4)nn23)CC1	0.9%	-4.3%	i	-8.8%	-1.8%	-18.8%
Cc1ccc(CNC(=O)c2cnn(-c3ccc(F)cc3F)c2C2CCN(C(=O)OC(C)(C)C)CC2)cc1	u	u	x	16.4µM*	x	-5.0%
CC[C@H](C)Cc1cn([C@@H](CCCCNC(=O)OC(C)(C)C)C(=O)NCCCCCCCCCCC(=O)N2CCN(C(=O)OC(C)(C)C)CC2)nn1	u	u	u	10.3µM*	u	-21.2%
O=C1CN(C(=O)c2ccc(S(=O)(=O)N3CCCC3)cc2)C(c2ccccc2)c2cc(Br)ccc2N1 (stereo unspecified)	2.2%	u	u	3.3%[9.27 µM]	-14.5%	-28.7%
Cc1cc(C)c(NC(=O)COC(=O)c2cccc3c2C(=O)c2ccccc2C3=O)c(C)c1	-11.1%	u	i	16.4µM*	-25.7%	-0.6%
CCN(CC)CCNc1ccc(CO)c2sc3ccccc3c(=O)c12	16.4µM*	u	31.6µM*	6.51µM*	28.2µM*	-15.3%
CCOc1ccccc1NC(=O)c1nc(S(=O)(=O)Cc2ccccc2F)ncc1Cl	x	u	x	x	x	-17.5%
COc1ccccc1C1N=C(Nc2nc3ccccc3o2)NC2=C1C(=O)CC(C)(C)C2 (stereo unspecified)	-2.8%	-10.4%	x	2.5%	x	2.9%
COc1ccc(S(=O)(=O)Nc2cc(C(=O)NC(C)C)ccc2N2CCOCC2)cc1	-3.4%	0.8%	i	-27.5%	-18.8%	-13.7%
CC(C)(C)C(=O)Nc1ccc(C(=O)Nc2cc(NC(=O)c3ccc(NC(=O)C(C)(C)C)cc3)cc(C(=O)O)c2)cc1	-4.9%	-3.5%	i	u	21.6%	-0.4%
CCOc1ccc(-c2ccc(SC)nn2)cc1	2.3%	17.2%	i	u	u	12.6µM*
Cc1csc2c(N3CCN(C(=O)Nc4ccccc4)CC3)ncnc12	-2.6%	-1.9%	i	8.2µM*	-29.1%	-9.9%
SMILES	A549 tox	TGFb SMAD3 inh	S2 tox	Nrf2 block	ATXN2 expr inh	HepG2 viability
O=C(N/N=C/c1ccccc1)c1ccc(OCc2ccccc2)cc1	6.2%	2.1%	i	2.1%	x	-37.1%
COc1ccc(-c2cc3nc4n(c(=O)c3s2)CCC4)cc1	1.9%	15.4%	i	u	5.01µM*	-38.2%
CC(=O)c1ccc(-c2ccc(C(=O)Nc3nc(-c4ccccn4)cs3)o2)cc1	-15.4%	12.6µM*	i	-5.6%	-38.2%	-57.7%
COC(=O)c1c(-c2cccs2)csc1NC(=O)CN1CCOCC1	-4.3%	-2.9%	i	6.51µM*	-2.7%	-0.6%
CC(=S)/C=C1\Sc2ccccc2N1C	u	u	i	-40.1%	6.6%	-20.3%
CCC(=O)N1CCN(c2ccccc2NC(=O)c2ccc([N+](=O)[O-])o2)CC1	-9.8%	15.8µM*	i	-2.6%	-31.6%	-149.7%
CCCCOc1cccc(C(=O)Nc2cc(NC(=O)c3ccco3)ccc2OC)c1	-10.8%	u	u	23.1µM*	u	-15.6%
O=C(O)c1ccccc1C(c1ccc(O)cc1)c1ccc(O)cc1	-5.2%	3.9%	i	6.4%	2.8%	5.7%
Cn1nnnc1Sc1ncnc2scc(-c3cccc4c3sc3ccccc34)c12	u	10µM*	u	-16.5%	15.8µM*	-45.3%
O=C(NCc1ccccc1Cl)c1ccc(CSCc2cccc(F)c2)o1	0.0%	u	x	x	x	-24.3%
O=C(Nc1nc(-c2ccccc2)cs1)c1ccc2c(=O)n3c(nc2c1)CCCCC3	u	u	u	5.8µM*	14.1µM*	-22.9%
CSCCC(NS(=O)(=O)c1ccc2c(c1)oc(=O)n2C)C(=O)NCCc1ccc(C)cc1 (stereo unspecified)	2.8%	-0.1%	x	x	x	-7.8%
Cc1cc2c(cc1NC(=O)c1ccccc1Cl)n(C)c(=O)c(=O)n2C	-1.5%	-36.4%	i	u	2.3%	-5.6%
CCCc1[nH]c2ccc(C#N)cc2c1CCC	u	20µM*	x	u	u	-114.7%
CCOC(=O)c1cccc(NS(=O)(=O)c2ccc3[nH]c4c(c3c2)CCCC4)c1	-23.6%	14.1µM*	u	-15.0%	u	-53.5%
Clc1nc(CN2CCOCC2)nc2sc3c(c12)CCC3	-1.2%	14.9%	i	5.5%	-8.8%	0.1%
